# Read-outs that look alike come from different tables or passages of the source. Among all 13,000 compounds or so, about 3,200 (25%) showed an effect of 50% or more. This is one part of the list.
# Tested on: P. falciparum stage V gametocytes
# Parameters: BacTiter-Glo ATP luminescence viability of purified stage V gametocytes in 384-well plates, per cent inhibition versus DMSO
# Conditions: 48 h, 5 µM, inhibitor
SMILES,% Inhibition [%],% Inhibition (% Inhibition) [%]
O=C(/C=C/c1ccc(Cl)c(Cl)c1)NCCCCCCN1CCN(C(=O)Nc2cc(F)cc(F)c2)CC1 [TCMDC-135832],-49.78,
COc1cc2nc(N3CCC(CNC(=O)c4ccc(-c5ccccc5)cc4)CC3)nc(N)c2cc1OC [TCMDC-137787],-6.004,
CC(C)N1CCN(CCCCNc2c3ccccc3nc3ccccc23)CC1 [TCMDC-137573],93.57,
CC(=O)Nc1ccc(Nc2ncc([N+](=O)[O-])c(Nc3ccccc3C(N)=O)n2)cc1 [TCMDC-138731],-8.61,
CNC(=O)c1ccccc1Nc1nc(Nc2cccc(CS(C)(=O)=O)c2)ncc1C [TCMDC-133809],64.95,
O=C(Nc1cccc(Cl)c1N1CCOCC1)C(Cl)(Cl)Cl [TCMDC-124993],8.6,
O=C(Nc1ccc2c(c1)CCNCC2)Nc1ccc2ccccc2c1 [TCMDC-133733],-8.361,
COc1ccc(Nc2nc(N3CCCC3)c3ccccc3n2)cc1.Cl [TCMDC-124381],-67.29,
CCOc1cc(C)ccc1C1CCN(CCCCNC(=O)c2ccc(-c3ccc(C(F)(F)F)cn3)cc2)CC1 [TCMDC-138535],16.24,
CCC(C)(C)c1ccc(OCCCC(=O)Nc2ccc(Cl)c([N+](=O)[O-])c2)c(C(C)(C)CC)c1 [TCMDC-125721],-38.1,
O=C(/C=C/c1ccc(Cl)c(Cl)c1)NCCCCCN1CCC(NC(=O)Nc2ccc(F)c(F)c2)CC1 [TCMDC-135714],-48.39,
Cc1cc(N[C@@H](Cc2ccccc2)C(=O)NCCOc2ccccc2)nc(NCCOc2ccccc2)n1 [TCMDC-134759],76.97,
NC(=O)c1ccccc1OCC(=O)Nc1ccc(-c2cccc(-c3nc4ccc(C(F)(F)F)cc4[nH]3)c2)cc1 [TCMDC-132129],71.31,
COc1ccc2ncc(F)c(CCN3CCC(NCc4ccc5c(c4)CCO5)CC3)c2n1 [TCMDC-135491],11.83,
CN1CCN(Cc2ccc(-c3cccc(-c4nc5ccccc5[nH]4)c3)cc2)CC1 [TCMDC-132542],58.54,
CC1(C)N=C(N)N=C(N)N1OCCCc1cccc(C(F)(F)F)c1 [TCMDC-131651],-2.569,
C=C(NC(=O)c1cc(C)cc(C)c1)C(=O)OC [TCMDC-131725],5.196,
CS(=O)(=O)c1ccc2nc(-c3cc(-c4ccc(OCCN5CCOCC5)cc4)cnc3N)[nH]c2c1 [TCMDC-133720],8.028,
COc1ccc(C2c3ccccc3-c3nc(N)nc(N)c3C2C)cc1 (centres unmarked) [TCMDC-137992],31.51,
O=C(c1ccccc1)N1COCC(CCN2CCC(N3CCCC3)CC2)(c2ccc(Cl)c(Cl)c2)C1 (stereo not drawn) [TCMDC-141760],43.61,
CCNc1cc(C(=O)N[C@@H](Cc2ccccc2)[C@H](O)CNCc2ccc3c(c2)OCCO3)cc(N2CCCCS2(=O)=O)c1 [TCMDC-135189],-0.5627,
Cc1ccc(Nc2nc(C)cc(Nc3cccc(C#N)c3)n2)cc1 [TCMDC-133460],4.468,
NC(=O)c1ccsc1NC(=O)CNC(c1ccccc1)c1ccc(Cl)cc1 (stereo not drawn) [TCMDC-125330],14.63,

SMILES,% Inhibition [%],% Inhibition (% Inhibition) [%]
O=C(Nc1cccc(CN2CCN(C(=O)c3ccccc3)CC2)c1)c1ccco1 [TCMDC-136321],-15.6,
C#C[C@H]1O[C@@H](n2cnc3c(Nc4cc(Br)cc(C(F)(F)F)c4)ncnc32)[C@H](O)[C@@H]1O [TCMDC-135185],10.32,
O=C(NC1CCC1)C1CCN(C(c2ccccc2)c2cc(F)cc(F)c2)CC1 (centres unmarked) [TCMDC-135514],-3.594,
CC(C)CNCc1cccc(-c2ccc(CNc3ccc(C(=O)c4ccccc4)cc3)cc2)c1 [TCMDC-140728],10.94,
O=S(=O)(Nc1ccc2nccc(N3CCNCC3)c2c1)c1ccc2c(Cl)cccc2c1 [TCMDC-139383],15.64,
CCOC(=O)c1cccc(NC(=O)Nc2cc(C)nc3ccccc23)c1 [TCMDC-138957],-2.163,
CS(=O)(=O)CCNCc1ccc(-c2cc3c(Nc4ccc(OCc5cccc(F)c5)c(Cl)c4)ncnc3s2)[nH]1 [TCMDC-135511],-19.72,
C[C@@H]([C@@H](CCCCc1ccccc1)C(=O)N[C@H](C(=O)Nc1cccnc1)C(C)(C)C)N(O)C=O [TCMDC-138380],-15.27,
Cc1cnc(N2CCN(CC3CCN(C)CC3)CC2)nc1Oc1ccc(-n2ccnc2)cc1 [TCMDC-132782],41.72,
N#Cc1ccc2c(c1)CN(CCC1CCC(NC(=O)c3cc4cnccc4[nH]3)CC1)CC2 (centres unmarked) [TCMDC-139174],-27.42,
CN1CCN(Cc2ccc(-c3ccc4c(Nc5ccc(Oc6ccccc6)cc5)ccnc4c3)o2)CC1 [TCMDC-138402],53.53,
O=S(=O)(c1ccc(Cl)cc1Cl)N1CCCCC(c2ccc(C(F)(F)F)cc2)=N1 [TCMDC-134536],0.9055,
C=C[C@H]1CN2CC[C@H]1C[C@H]2[C@H](O)c1ccnc2ccc(OC)cc12 [TCMDC-123484],,-1.615
O=[N+]([O-])c1cccc(CNC2CCN(Cc3ccc4ccccc4c3)CC2)c1 [TCMDC-141202],96.08,
O=C(/C=C/c1ccc(Cl)c(Cl)c1)NCCCCCN1CCC(c2cn[nH]c2-c2ccccc2)CC1 [TCMDC-139493],-12.94,
CNC(=O)c1cnc(Nc2ccc(N3CCN(C)CC3)cc2)nc1Nc1ccccc1OC [TCMDC-141382],-26.7,
CCOc1ccc(C(C)NC(=O)Cc2ccccc2F)cc1OCC (stereo not drawn) [TCMDC-123564],31.28,
O=C(c1ccc(-c2ccc(Cl)cc2)o1)N1CCc2cc3nccc(N4CCN5CCC[C@H]5C4)c3cc21 [TCMDC-140116],93.89,
O=C(NCCN1CCCC1)c1cccc(-c2ccc(-c3nc4ccc(F)cc4[nH]3)s2)c1 [TCMDC-132318],15.45,
CCN(CC)CCN(Cc1ccc(-c2ccc(C(F)(F)F)cc2)cc1)C(=O)Cn1c(CCc2cccc(F)c2F)nc(=O)c2cc(F)ccc21 [TCMDC-141096],73.36,
CC(C)CNCc1ccc(-c2cccc(CNC3CCN(Cc4ccccc4)CC3)c2)cc1 [TCMDC-140480],110,
COc1ccc(NC(=O)CCNc2cc(C)nc(NCc3cccc(C)c3)n2)cc1 [TCMDC-134883],59.29,
FC(F)(F)c1cccc(CNCC2CCN(CC3CCCCC3)CC2)c1 [TCMDC-141677],-8.545,

SMILES,% Inhibition [%],% Inhibition (% Inhibition) [%]
COc1ccc(-c2cccc(NC(=O)c3ccccc3)c2)cc1CN1CCCN(C)CC1 [TCMDC-132627],80.03,
CN(C)CCCN(C)c1cccc2c1nc(-c1cccnc1)n2CCNCc1ccccc1 [TCMDC-133440],88.37,
O=C(Nc1n[nH]c2nc(-c3ccco3)c(Br)cc12)c1ccc(CN2CCCC2)cc1 [TCMDC-141483],10.19,
CCCN1CCCN(Cc2cccc(NC(=O)c3ccc(-c4ccccc4)cc3)c2)CC1 [TCMDC-141843],-30.15,
Cc1cccc2nc(-c3ccc(-c4ccc(CN5CCCCC5)cc4)s3)[nH]c12.O=C(O)C(F)(F)F [TCMDC-133902],-19.5,
CN(c1ccc2c(c1)nc(NC(=O)C1(c3cc(F)ccc3F)CC1)n2C)c1ccnc(Nc2cccc(CS(C)(=O)=O)c2)n1 [TCMDC-141964],-60.83,
CC1CCC2(CC1)N=C(N)N=C(N)N2OCc1cc2ccccc2c2ccccc12 (stereo not drawn) [TCMDC-131590],22.45,
CCC(CC)CN1C(=O)C(c2ccccc2)(c2ccccc2)N=C1N [TCMDC-136491],13.18,
Cc1cc(OCC2CCN(c3ncc(C(=O)Nc4ccccc4)cc3Cl)CC2)ccc1F [TCMDC-134033],-3.032,
CN(C)CCC1CCN(CCS(=O)(=O)c2cccc(Nc3ccc(-c4cccc(F)c4)cn3)c2)CC1 [TCMDC-134375],43.14,
O=C(/C=C/c1ccc(Cl)cc1)NCCCCCN1CCCC(C(=O)Nc2ccc(Cl)cc2)C1 (stereo not drawn) [TCMDC-136117],4.842,
O=C(Nc1ccc(Cl)c(Cl)c1)N1CCc2ccc(OCCCN3CCCCC3)cc2CC1 [TCMDC-141755],13.17,
CN(C)Cc1ccc(-c2ccc3ccnc(N)c3c2)cc1 [TCMDC-136790],60.33,
N#Cc1ccc(N(CC(=O)NCCc2ccccc2)CC2CC2)c2ccccc12 [TCMDC-135574],-1.825,
CN1N=C2c3ccccc3CCC2C1c1ccc(C#N)cc1 (stereo not drawn) [TCMDC-123771],-59.69,
CC(Oc1ccc(Cl)cc1)C(=O)N(C)C1CCN(CCCCCNC(=O)/C=C/c2ccc(Cl)c(Cl)c2)CC1 (stereo not drawn) [TCMDC-139989],-40.26,
Cn1nccc1C(=O)NCCNCc1ccc(-c2ccc(-c3nc4ccccc4[nH]3)s2)cc1.O=C(O)C(F)(F)F [TCMDC-133004],-2.407,
O=S(=O)(NCCN1CCCC1)c1cccc(-c2cccc(CNCc3ccsc3)c2)c1 [TCMDC-132277],89.41,
CCn1ccc2c(N3CCCC3=O)cc(C(=O)N[C@@H](Cc3ccccc3)[C@H](O)CNC3CCCCC3)cc21 [TCMDC-135316],7.868,
CN1CCN(Cc2ccc(-c3ccc4c(Nc5ccc(F)cc5Cl)ccnc4c3)o2)CC1 [TCMDC-138452],13.09,
Cc1nc(N)nc(N)c1-c1ccc2ccccc2c1 [TCMDC-137286],-7.805,
COc1ccc2[nH]cc(C3=CCN(CC4CC4C(=O)c4ccccc4)CC3)c2n1 (centres unmarked) [TCMDC-136871],-1.485,
